This passage reports Potency results from PubChem BioAssay AID1347150 (National Center for Advancing Translational Sciences (NCATS), 2019).

Inconclusive results are not listed. Where a call stands in place of a potency, no number is given. Active and inactive are the calls of the source. Calls follow the shape of the dose curve; as a rule, active = well fitted curve in the direction sought with a large enough effect; inconclusive = small, poorly fitted or top-dose-only effect, or another doubt; inactive = no such curve, though single readings can be large or run the other way. Numbered stars: 1 amine (or outer) side, 2 acyl side, 3 side chain; on linkers, the order of the positions; unused ones are H or OH. Bridge positions count the residues as written; N and C are the ends. Square brackets hold non-standard residues; d marks the D form. Peptide text beside a SMILES is read from it. I, II: the chains in the order shown. ξ: configuration not given here. Actinocin(9to1) = Cc1c2oc3c(C)ccc(C(=O)[*:1])c3nc-2c(C(=O)[*:2])c(N)c1=O; aThr = C[C@H](O)[C@H](N)C(=O)O; NMeV = CN[C@H](C(=O)O)C(C)C; ξNMeV = CNC(C(=O)O)C(C)C; ξV = CC(C)C(N)C(=O)O; Sar = CNCC(=O)O

The test system of the experiment is Zika virus NS2B-NS3 protease (linked). Nature of the experiment: Optimization screen NINDS AMC qHTS for Zika virus inhibitors: Linked NS2B-NS3 protease assay. The note with it: recombinant linked NS2B-NS3 protease, AMC fluorogenic substrate; series mostly up to 52.5 µM. An excerpt: Avindra Nath, Ph.D., National Institute of Neurological Disorders and Stroke (NINDS), Bethesda, MD
Radhakrishnan Padmanabhan, Ph.D., Georgetown University (GU), Washington D.C.
Zika Virus causes congenital defects, including microcephaly and is associated with Guillain-Barre syndrome, eningoencephalitis and myelitis in infected adult. […] Using a target-based approach, we hope to establish a screening paradigm to uncover novel, cell-active NS2B-NS3 protease (Zika Virus) specific inhibitors from NCATS' collection of small molecules using qHTS.
Four assay panel was created to identify potential Zika Virus inhibitors. Namely, (1) GU unlinked NS2B-NS3 AMC tagged protease qHTS, (2) GU unlinked NS2B-NS3 Rhodamine tagged protease qHTS, (3) NINDS linked NS2B-NS3 AMC tagged protease qHTS, (4) NINDS linked NS2B-NS3 Rhodamine tagged protease qHTS. Active compounds were re-acquired and re-screened to confirm inhibition. Inhibitors were further screened against various confirmatory and counterscreens in dose response format.
Early Translation Branch (ETB)
National Center for Advancing Translational Sciences (NCATS), Rockville, MD
National Institute of Health (NIH), Bethesda, Maryland
For the linked assay, Nath lab (NINDS) provided the purified linked NS2B-NS3 protease which is consists of hydrophilic domain of NS2B linked to the NS3 protease domain by a flexible (-GGGGSGGGG-) linker. Control compound aprotinin is obtained from Thermo Scientific (#78432; Waltham, Massachusetts). NS2B-NS3 AMC substrate (Bz-Nle-Lys-Arg-Arg-AMC; Nle-KRR-AMC) purchased from Bachem (#I-1995; Torrance, CA). Ac-VKTGKR-AMC purchased from Genscript or Bachem, Ac-FAAGKR-AMC purchased from Genscript, Ac-GLVKRR-AMC purchased from Genscript, Ac-LKKR-AMC purchased from Genscript.
NINDS AMC linked NS2B-NS3 protease qHTS protocol:
Briefly, 3 microL of Zika virus linked NS2B-NS3 protease (1 nM for linked final concentration), in assay buffer (10 mM Tris-HCl pH 8.0 with 0.01% Tween 20) was dispensed into a 1,536-well solid-bottom black plate (Greiner Bio One, Monroe, NC). Twenty-three nL of compounds (final concentration range 7.28 nM to 114 microM) or control Aprotinin (final concentration range 3.47 nM to 114 microM) were transferred via Wako Pin-tool (Wako Automation, Richmond, VA). Samples were incubated (room temperature, protected from light) for 15 minutes followed by a 1 microL AMC substrate addition of (final concentration of 10 microM; Km = 18.3 µM). Plates were then read immediately on a ViewLux High-throughput CCD imager (PerkinElmer, Waltham, MA) equipped with standard UV fluorescence optics (340(30) nm excitation, 450(20) nm emission) then incubated (room temperature, protected from light) for 15 minutes (~20% conversion). The change in fluorescence intensity over the 15-minute reaction period was normalized against no-inhibitor and no-enzyme controls and the resulting percent inhibition data were fitted to a 4-parameter Hill equation. Aprotinin was used as the intraplate control.
Turning to `COc1c(C)c2c(c(O)c1C/C=C(\C)CCC(=O)O)C(=O)OC2`, the Potency result was “inactive”.
With `CCOc1ccc(C2C(=O)N(C3CCCCC3)CC(=O)N2Cc2ccc(F)cc2)cc1OC` (stereo not given), the Potency entry was “inactive”.
Next, `C[C@H]1O[C@@H](O[C@H]2[C@@H](O)C[C@H](O[C@H]3[C@@H](O)C[C@H](O[C@H]4CC[C@@]5(C)[C@H](CC[C@@H]6[C@@H]5C[C@@H](O)[C@]5(C)[C@@H](C7=CC(=O)OC7)CC[C@]65O)C4)O[C@@H]3C)O[C@@H]2C)C[C@H](O)[C@@H]1O`: “inactive”; `O=C1c2c(O)ccc([N+](=O)[O-])c2C(=O)c2c([N+](=O)[O-])ccc(O)c21`: 44.1 µM (active).
Regarding `Nc1ncnc2c1ncn2[C@@H]1O[C@H](CSCC[C@H](N)C(=O)O)[C@@H](O)[C@H]1O`, the Potency entry is “inactive”.
Next, `OC(c1cc(C(F)(F)F)nc2c(C(F)(F)F)cccc12)C1CCCCN1` (stereo not given): “inactive”; `S=c1nc[nH]c2nc[nH]c12`: “inactive”; `CC=CCC(C)C(O)C1C(=O)NC(CC)C(=O)N(C)CC(=O)N(C)C(CC(C)C)C(=O)NC(C(C)C)C(=O)N(C)C(CC(C)C)C(=O)NC(C)C(=O)NC(C)C(=O)N(C)C(CC(C)C)C(=O)N(C)C(CC(C)C)C(=O)N(C)C(C(C)C)C(=O)N1C` (stereo not given): “inactive”.
Next, `Cc1nc(Nc2ncc(C(=O)Nc3c(C)cccc3Cl)s2)cc(N2CCN(CCO)CC2)n1`: 355 µM (active); `CC(=O)Nc1ccc([C@H](C)C(=O)Nc2ncc(C(C)C)s2)cc1`: “inactive”; `Nc1ncnc2c1ncn2[C@@H]1O[C@H](C[C@@H](N)CC[C@H](N)C(=O)O)[C@@H](O)[C@H]1O`: “inactive”.
To `CC(C)N=c1cc2n(-c3ccc(Cl)cc3)c3ccccc3nc-2cc1Nc1ccc(Cl)cc1` belongs “inactive”.
On to `Cc1c2oc3c(C)ccc(C(=O)N[C@@H]4C(=O)N[C@@H](C(C)C)C(=O)N5CCC[C@@H]5C(=O)N(C)CC(=O)N(C)[C@@H](C(C)C)C(=O)O[C@H]4C)c3nc-2c(C(=O)N[C@@H]2C(=O)N[C@@H](C(C)C)C(=O)N3CCC[C@@H]3C(=O)N(C)CC(=O)N(C)[C@@H](C(C)C)C(=O)O[C@H]2C)c(N)c1=O` (I: [aThr]V[dP][Sar][NMeV] / II: [aThr]V[dP][Sar][NMeV]; ester I:1-I:C, II:1-II:C; linker I:N-II:N via Actinocin(9to1)), for which the Potency result is “inactive”.
As for `CO[C@H]1C[C@@H](O[C@@H]2/C(C)=C/C[C@@H]3C[C@@H](C[C@]4(CC[C@H](C)[C@@H](C5CCCCC5)O4)O3)OC(=O)[C@@H]3C=C(C)/C(=N/O)[C@H]4OC/C(=C\C=C\[C@@H]2C)[C@]43O)O[C@@H](C)[C@H]1O`, the Potency entry was “inactive”.
To `CCCCOc1ccc(C2C(=O)N(C3CCCCC3)CC(=O)N2C2CCCCC2)cc1` (stereo not given) belongs “inactive”; to `CCc1nc(N)nc(N)c1-c1ccc(Cl)cc1`, “inactive”; to `Nc1nc(=S)c2[nH]cnc2[nH]1`, “inactive”.
To `CC[C@H](C)[C@H]1O[C@]2(CC[C@@H]1C)C[C@@H]1C[C@@H](C/C=C(\C)[C@@H](O[C@H]3C[C@H](OC)[C@@H](O[C@H]4C[C@H](OC)[C@@H](O)[C@H](C)O4)[C@H](C)O3)[C@@H](C)/C=C/C=C3\CO[C@@H]4[C@H](O)C(C)=C[C@@H](C(=O)O1)[C@]34O)O2` belongs “inactive”; to `CN1CCN(C(=O)CCN2C(=O)/C(=C\c3ccccc3F)SC2=S)CC1`, “inactive”.
To `C[C@H](NC(=O)C(=O)Nc1ccccc1C(C)(C)C)C(=O)N[C@@H](CC(=O)O)C(=O)COc1c(F)c(F)cc(F)c1F` belongs “inactive”; to `NC(=O)C(=O)O`, “inactive”; to `O=C1c2cccc3c2[C@@H](CCC3)CN1[C@@H]1CN2CCC1CC2`, “inactive”.
Consider `Cc1ccccc1CNc1ncnc2c1ncn2C1OC(CO)C(O)C1O` (stereo not given), for which the Potency entry is “inactive”.
Next, `CC[C@@H](C)[C@H]1O[C@]2(CC[C@H]1C)C[C@@H]1C[C@@H](CC=C(C)[C@@H](O[C@H]3C[C@H](OC)[C@@H](O[C@H]4C[C@H](OC)[C@@H](O)[C@H](C)O4)[C@H](C)O3)[C@@H](C)C=CC=C3CO[C@@H]4[C@H](O)C(C)=C[C@@H](C(=O)O1)[C@]34O)O2`: “inactive”; `CO[C@H]1C[C@H](O[C@@H]2/C(C)=C/C[C@@H]3C[C@@H](C[C@]4(CC[C@H](C)[C@@H](C5CCCCC5)O4)O3)OC(=O)[C@@H]3C=C(C)/C(=N/O)[C@H]4OC/C(=C\C=C\[C@@H]2C)[C@]43O)O[C@@H](C)[C@@H]1O`: “inactive”; `Nc1ccn([C@@H]2O[C@H](CO)[C@@H](O)C2(F)F)c(=O)n1`: “inactive”.
To `O=c1cc(-c2ccccc2)oc2cc(O)c(O)c(O)c12` belongs “inactive”.
To `COC(=O)Nc1nc2ccc(C(=O)c3ccccc3)cc2[nH]1` belongs “inactive”; to `Cc1c2oc3c(C)ccc(C(=O)N[C@@H]4C(=O)NC(C(C)C)C(=O)N5CCC[C@H]5C(=O)N(C)CC(=O)N(C)C(C(C)C)C(=O)O[C@@H]4C)c3nc-2c(C(=O)N[C@@H]2C(=O)NC(C(C)C)C(=O)N3CCC[C@H]3C(=O)N(C)CC(=O)N(C)C(C(C)C)C(=O)O[C@@H]2C)c(N)c1=O` (stereo not given in full) (I: T[ξV]P[Sar][ξNMeV] / II: T[ξV]P[Sar][ξNMeV]; ester I:1-I:C, II:1-II:C; linker I:N-II:N via Actinocin(9to1)), “inactive”; to `C[S+](CC[C@H](N)C(=O)O)C[C@H]1O[C@@H](n2cnc3c(N)ncnc32)[C@H](O)[C@H]1O` (stereo not given in full), “inactive”.
With `CC[C@@H]1O[C@]2(C=C[C@@H]1C)C[C@H]1C[C@H](CC=C(C)[C@@H](O[C@@H]3C[C@H](OC)[C@H](O[C@@H]4C[C@H](OC)[C@H](O)[C@H](C)O4)[C@H](C)O3)[C@@H](C)C=CC=C3CO[C@@H]4[C@@H](O)C(C)=C[C@@H](C(=O)O1)[C@]34O)O2`, the Potency entry is “inactive”.
To `CC(C)C[C@H](NC(=O)[C@H](Cc1ccccc1)NC(=O)c1cnccn1)B(O)O` belongs “inactive”; to `CC(C)C[C@@H](NC(=O)[C@H](Cc1ccccc1)NC(=O)c1cnccn1)B(O)O`, “inactive”; to `N[C@H](C(=O)O)c1ccc(O)cc1`, “inactive”.
To `CC1O[C@@H](O[C@@H]2C(O)C[C@H](O[C@@H]3C(O)C[C@@H](OC4CC[C@@]5(C)C6CC(O)[C@@]7(C)C(C8=CC(=O)OC8)CC[C@@]7(O)C6CC[C@@H]5C4)OC3C)OC2C)CC(O)[C@H]1O` (stereo not given in full) belongs “inactive”.
To `O[C@@H](c1cc(C(F)(F)F)nc2c(C(F)(F)F)cccc12)[C@H]1CCCCN1` belongs “inactive”; to `O=C(Nc1ccc([N+](=O)[O-])cc1Cl)c1cc(Cl)ccc1O`, “inactive”; to `CCC(CC)(NC(=O)C(C)C)C(=O)N[C@@H](CCCN=C(N)N)C(=O)NC1(C(=O)NC(c2ccc(F)cc2)c2ccc(F)cc2)CCCC1`, “inactive”.
With `COc1c2occc2cc2ccc(=O)oc12`, the Potency result is “inactive”.
To `CCOc1ccc(C2C(=O)N(C3CCCCCC3)CC(=O)N2CCc2ccc(Cl)cc2)cc1OC` (stereo not given) belongs “inactive”.
